Assay results from PubChem BioAssay (EPA / NIEHS).
Activity calls are given as the source filed them. How the source made its calls: active means hit-call score of the fitted dose curve at least 0.9, where 1 is the maximum; inactive means score below 0.9.

Key:
[1] = CEETOX_H295R_TESTO: CeeTox H295R High-throughput Steroidogenesis Assay for Testosterone (TESTO) (AID 2283457); conditions: actives raise or lower the signal;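 on AC50: cells exposed to chemicals for 48 h before medium collection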
Method in brief: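 Testosterone secreted into the medium over 48 h by H295R cells (maximum passage 10) was quantified by LC-MS/MS after MTBE extraction. Fitted in both directions against DMSO, with concentrations diluted until MTT viability was ≥70%.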

[2] = read-out: Cyclin Dependent Kinase Inhibitor 1A (CDKN1A), CDKN1A (gene 1026); test: LTEA_HepaRG_CDKN1A: Life Technologies and Expression Analysis (LTEA) Assay for Cyclin Dependent Kinase Inhibitor 1A (CDKN1A) using HepaRG (AID 2283450); conditions: mRNA level, 48 h; actives raise or lower the signal
Method in brief: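 Expression quantified by Fluidigm qRT-PCR with ACTB, GAPDH and POLR2A normalization, fitted bidirectionally against 0.5% DMSO. Cells: HepaRG, plated 48 h then treated 48 h in serum-free induction medium, top concentration 100 uM with half-log dilutions.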

[3] = read-out: Cyclin D1 (CCND1), CCND1 (gene 595); test: LTEA_HepaRG_CCND1: Life Technologies and Expression Analysis (LTEA) Assay for Cyclin D1 (CCND1) using HepaRG (AID 2283451); conditions: mRNA level, 48 h; actives raise or lower the signal
Method in brief: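 Expression of CCND1 was quantified by qRT-PCR on Fluidigm arrays using ACTB, GAPDH and POLR2A as reference genes. HepaRG cultures, plated 48 h beforehand, were dosed for 48 h at up to 100 uM (half-log, 8 points) in 0.5% DMSO.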

[4] = read-out: catalase (CAT), CAT (gene 847); test: LTEA_HepaRG_CAT: Life Technologies and Expression Analysis (LTEA) Assay for catalase (CAT) using HepaRG (AID 2283452); conditions: mRNA level, 48 h; actives raise or lower the signal
Method in brief: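 Differentiated HepaRG cells in serum-free induction medium were dosed 48 h in duplicate, eight half-log concentrations from 100 uM in 0.5% DMSO. Transcript measured by TaqMan qRT-PCR, normalised to ACTB/GAPDH/POLR2A, fitted bidirectionally against DMSO.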

[5] = read-out: flavin-containing dimethylaniline monooxygenases 3 (FMO3), FMO3 (gene 2328); test: LTEA_HepaRG_FMO3: Life Technologies and Expression Analysis (LTEA) Assay for flavin-containing dimethylaniline monooxygenases 3 (FMO3) using HepaRG (AID 2283453); conditions: mRNA level, 48 h; actives raise or lower the signal
Method in brief: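 Differentiated HepaRG cells in serum-free induction medium, exposed 48 h in duplicate to 8 half-log concentrations up to 100 uM in 0.5% DMSO. FMO3 mRNA by qRT-PCR, normalized to ACTB, GAPDH, POLR2A; bidirectional fit vs DMSO.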

[6] = read-out: Cytochrome P450 (CYP1A1), CYP1A1 (gene 1543); test: LTEA_HepaRG_CYP1A1: Life Technologies and Expression Analysis (LTEA) Assay for Cytochrome P450 (CYP1A1) using HepaRG (AID 2283454); conditions: mRNA level, 48 h; actives raise or lower the signal
Method in brief: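 CYP1A1 transcript levels measured by Fluidigm qRT-PCR against three housekeeping genes, 48 h after chemical dosing of human HepaRG cells (highest concentration 100 uM, half-log steps, 0.5% DMSO vehicle). Gain or loss of signal fitted relative to DMSO.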

[7] = read-out: CFLAR gene, CFLAR (gene 8837); test: LTEA_HepaRG_CFLAR: Life Technologies and Expression Analysis (LTEA) Assay for CFLAR gene using HepaRG (AID 2283455); conditions: mRNA level, 48 h; actives raise or lower the signal
Method in brief: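 HepaRG cells were plated for 48 h, switched to serum-free induction medium, then exposed in duplicate for 48 h to 8 concentrations (top 100 uM, half-log steps, 0.5% DMSO). CFLAR mRNA was measured by qRT-PCR, normalized to ACTB, GAPDH and POLR2A.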

[8] = read-out: Forkhead box O1 (FOXO1), FOXO1 (gene 2308); test: LTEA_HepaRG_FOXO1: Life Technologies and Expression Analysis (LTEA) Assay for Forkhead box O1 (FOXO1) using HepaRG (AID 2283456); conditions: mRNA level, 48 h; actives raise or lower the signal
Method in brief: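 Differentiated human HepaRG cells in serum-free induction medium were exposed in duplicate for 48 h to eight half-log concentrations (top 100 uM, 0.5% DMSO). FOXO1 mRNA was measured by TaqMan qRT-PCR, normalised to ACTB, GAPDH and POLR2A, and fitted bidirectionally against DMSO.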

[9] = read-out: growth arrest and DNA damage 45 (GADD45A), GADD45A (gene 1647); test: LTEA_HepaRG_GADD45A: Life Technologies and Expression Analysis (LTEA) Assay for growth arrest and DNA damage 45 (GADD45A) using HepaRG (AID 2283458); conditions: mRNA level, 48 h; actives raise or lower the signal
Method in brief: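 Differentiated HepaRG cells exposed 48 h in serum-free induction medium to 8 concentrations, top 100 uM in half-log steps, 0.5% DMSO. GADD45A mRNA quantified by qRT-PCR, normalized to ACTB, GAPDH and POLR2A; bidirectional fit versus DMSO.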

[10] = read-out: Forkhead box O3 (FOXO3), FOXO3 (gene 2309); test: LTEA_HepaRG_FOXO3: Life Technologies and Expression Analysis (LTEA) Assay for Forkhead box O3 (FOXO3) using HepaRG (AID 2283459); conditions: mRNA level, 48 h; actives raise or lower the signal
Method in brief: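 Differentiated human HepaRG cells in serum-free induction medium were exposed in duplicate for 48 h to eight half-log concentrations up to 100 uM in 0.5% DMSO. FOXO3 mRNA was quantified by qRT-PCR, normalized to ACTB, GAPDH and POLR2A, with bidirectional fitting versus DMSO.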

[11] = read-out: ABC Transporter (ABCB1), ABCB1 (gene 5243); test: LTEA_HepaRG_ABCB1: Life Technologies and Expression Analysis (LTEA) Assay for ABC Transporter (ABCB1) using HepaRG (AID 2283460); conditions: mRNA level, 48 h; actives raise or lower the signal
Method in brief: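 Differentiated human HepaRG cells, plated 48 h then switched to serum-free induction medium, were exposed in duplicate to eight half-log concentrations up to 100 uM in 0.5% DMSO for 48 h. ABCB1 mRNA was measured by TaqMan qRT-PCR, normalized to ACTB/GAPDH/POLR2A.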

[12] = read-out: growth arrest and DNA damage 45 (GADD45B), GADD45B (gene 4616); test: LTEA_HepaRG_GADD45B: Life Technologies and Expression Analysis (LTEA) Assay for growth arrest and DNA damage 45 (GADD45B) using HepaRG (AID 2283461); conditions: mRNA level, 48 h; actives raise or lower the signal
Method in brief: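 Transcript level quantified by Fluidigm TaqMan qRT-PCR with three housekeeping genes for normalization, analyzed for up- or down-regulation against 0.5% DMSO. HepaRG cultures dosed 48 h at eight half-log concentrations up to 100 uM, duplicates.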

[13] = read-out: ABC Transporter (ABCC3), ABCC3 (gene 8714); test: LTEA_HepaRG_ABCC3: Life Technologies and Expression Analysis (LTEA) Assay for ABC Transporter (ABCC3) using HepaRG (AID 2283462); conditions: mRNA level, 48 h; actives raise or lower the signal
Method in brief: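 Transcript level by TaqMan qRT-PCR, normalised to three housekeeping genes, fitted in both directions relative to vehicle. Chemicals tested in duplicate at eight half-log concentrations up to 100 uM for 48 h on HepaRG cells (0.5% DMSO).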

[14] = read-out: ABC Transporter (ABCB11), ABCB11 (gene 8647); test: LTEA_HepaRG_ABCB11: Life Technologies and Expression Analysis (LTEA) Assay for ABC Transporter (ABCB11) using HepaRG (AID 2283463); conditions: mRNA level, 48 h; actives raise or lower the signal
Method in brief: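 Differentiated human HepaRG cells were exposed for 48 h in serum-free induction medium to eight half-log concentrations up to 100 uM in 0.5% DMSO. ABCB11 mRNA was quantified by qRT-PCR, normalized to ACTB, GAPDH and POLR2A, and fitted bidirectionally versus DMSO.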

[15] = read-out: ABC Transporter (ABCC2), ABCC2 (gene 1244); test: LTEA_HepaRG_ABCC2: Life Technologies and Expression Analysis (LTEA) Assay for ABC Transporter (ABCC2) using HepaRG (AID 2283464); conditions: mRNA level, 48 h; actives raise or lower the signal
Method in brief: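 Endpoint is ABCC2 transcript level from qRT-PCR, normalized to three housekeeping genes and fitted bidirectionally relative to DMSO. Human HepaRG cells received test chemical for 48 h at up to 100 uM (8 points, half-log steps, 0.5% DMSO), duplicate wells.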

[16] = read-out: Broad substrate specificity ATP-binding cassette transporter ABCG2 (Homo sapiens) (UniProt Q9UNQ0); test: LTEA_HepaRG_ABCG2: Life Technologies and Expression Analysis (LTEA) Assay for ABC Transporter (ABCG2) using HepaRG (AID 2283465); conditions: mRNA level, 48 h; actives raise or lower the signal
Method in brief: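 Differentiated HepaRG cells in serum-free induction medium were exposed for 48 h, in duplicate, to eight half-log concentrations up to 100 uM in 0.5% DMSO. ABCG2 mRNA was measured by TaqMan qRT-PCR, normalized to ACTB, GAPDH and POLR2A, and fitted bidirectionally versus DMSO.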

[17] = read-out: ATP-citrate lyase (ACLY), ACLY (gene 47); test: LTEA_HepaRG_ACLY: Life Technologies and Expression Analysis (LTEA) Assay for ATP-citrate lyase (ACLY) using HepaRG (AID 2283466); conditions: mRNA level, 48 h; actives raise or lower the signal
Method in brief: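 Differentiated human HepaRG cells in serum-free induction medium exposed 48 h, in duplicate, to eight half-log concentrations from 100 uM top in 0.5% DMSO; ACLY mRNA measured by qRT-PCR, normalized to ACTB, GAPDH, POLR2A, fitted bidirectionally versus DMSO.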

[18] = read-out: Peroxisomal acyl-coenzyme A oxidase 1 (ACOX1) gene, ACOX1 (gene 51); test: LTEA_HepaRG_ACOX1: Life Technologies and Expression Analysis (LTEA) Assay for Peroxisomal acyl-coenzyme A oxidase 1 (ACOX1) gene using HepaRG (AID 2283467); conditions: mRNA level, 48 h; actives raise or lower the signal
Method in brief: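 Differentiated human HepaRG cells were exposed in duplicate for 48 h in serum-free induction medium to eight half-log concentrations up to 100 uM in 0.5% DMSO. ACOX1 mRNA was then quantified by TaqMan qRT-PCR, normalized to ACTB, GAPDH and POLR2A.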

[19] = read-out: Alkaline Phosphatase, Placental (ALPP) gene, ALPP (gene 250); test: LTEA_HepaRG_ALPP: Life Technologies and Expression Analysis (LTEA) Assay for Alkaline Phosphatase, Placental (ALPP) gene using HepaRG (AID 2283468); conditions: mRNA level, 48 h; actives raise or lower the signal
Method in brief: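 ALPP transcript level, measured by qRT-PCR and normalized to three housekeeping genes (ACTB, GAPDH, POLR2A), after 48 h dosing of differentiated HepaRG in serum-free induction medium. Top concentration 100 uM with half-log dilutions (8 points, 0.5% DMSO, duplicates); bidirectional fitting relative to DMSO.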

[20] = read-out: Bcl-2 (BAD) gene, BAD (gene 572); test: LTEA_HepaRG_BAD: Life Technologies and Expression Analysis (LTEA) Assay for Bcl-2 (BAD) gene using HepaRG (AID 2283469); conditions: mRNA level, 48 h; actives raise or lower the signal
Method in brief: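 Differentiated human HepaRG cells in serum-free induction medium were exposed in duplicate for 48 h to eight concentrations (top 100 uM, half-log steps, 0.5% DMSO). BAD mRNA was quantified by qRT-PCR normalised to ACTB, GAPDH and POLR2A, with bidirectional fitting versus DMSO.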

Broad substrate specificity ATP-binding cassette transporter ABCG2 (Homo sapiens), sequence (Q9UNQ0 whole entry, looked up): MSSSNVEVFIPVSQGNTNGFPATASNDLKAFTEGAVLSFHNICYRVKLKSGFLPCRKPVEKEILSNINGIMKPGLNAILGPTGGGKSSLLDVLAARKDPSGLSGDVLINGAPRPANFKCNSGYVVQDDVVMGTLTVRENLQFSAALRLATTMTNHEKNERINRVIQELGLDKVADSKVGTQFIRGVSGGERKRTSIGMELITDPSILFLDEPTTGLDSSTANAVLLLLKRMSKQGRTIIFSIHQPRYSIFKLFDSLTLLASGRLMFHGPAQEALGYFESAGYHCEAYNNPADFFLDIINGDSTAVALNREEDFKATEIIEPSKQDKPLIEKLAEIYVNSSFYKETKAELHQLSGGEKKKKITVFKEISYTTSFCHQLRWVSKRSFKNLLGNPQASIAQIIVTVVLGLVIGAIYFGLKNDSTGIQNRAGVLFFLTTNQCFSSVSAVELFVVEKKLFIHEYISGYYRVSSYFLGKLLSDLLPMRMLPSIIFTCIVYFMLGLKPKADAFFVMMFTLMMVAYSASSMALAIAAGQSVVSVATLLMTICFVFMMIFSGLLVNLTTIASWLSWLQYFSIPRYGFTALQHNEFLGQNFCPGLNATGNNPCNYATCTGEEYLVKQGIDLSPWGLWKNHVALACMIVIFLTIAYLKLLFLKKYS

In the case of `CCOC(=O)[C@@H](C)Oc1ccc(Oc2nc3ccc(Cl)cc3o2)cc1`, the outcome [1] is reported as “inactive”.

For `Nc1ccc(N)c2c1C(=O)c1ccccc1C2=O`, the outcome [1] was “inactive”.

For `OCc1cccc(Oc2ccccc2)c1`, the AC50 [1] was 50 µM (active).

In the case of `CCC(C)c1cc([N+](=O)[O-])cc([N+](=O)[O-])c1OC(=O)OC(C)C` (centres undefined), the outcome [1] is reported as “inactive”.

In the case of `BrCc1cccc(Oc2ccccc2)c1`, the AC50 [1] is reported as 34.5 µM (active).

In the case of `CS(=O)(=O)OCCCCOS(C)(=O)=O`, the outcome [2] is reported as “inactive”, the outcome [3] is reported as “inactive” and the outcome [4] is reported as “inactive”. The outcome [5] was “inactive”, the outcome [6] was “inactive” and the outcome [7] was “inactive”. For the same molecule, the outcome [8] was “inactive”, the outcome [9] was “inactive” and the outcome [10] was “inactive”. The outcome [11] was “inactive”, the outcome [12] was “inactive” and the outcome [13] was “inactive”. For the same molecule, the outcome [14] was “inactive”, the outcome [15] was “inactive” and the outcome [16] was “inactive”. For the same molecule, the outcome [17] was “inactive”, the outcome [18] was “inactive” and the outcome [19] was “inactive”. For the same molecule, the outcome [20] was “inactive”.
